Reference: PubChem BioAssay AID1159580 (chemical genetic matrix, 2015)
Where “and” joins values, the source holds several entries; their conditions need not be identical. Equal values may be shown once. The whole screen tested about 5,500 compounds, of which about 2,000 (36%) were called active. Another 18% or so got no clear call; they are omitted. No stated cut-off is given here; in the data, active means normalized growth mostly below about 0.91 (no sharp cut-off); inconclusive means no clear call, values can overlap the other calls; inactive means mostly above about 0.92. The list shows a part of the results.

Assay: chemical genetic growth profiling, strain panel (AID 1159580);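 further: tested at 20 µM; growth read once vehicle control cultures reached saturation at 30 °C; 1 = growth at the plate median or of vehicle wells; lower values mean less growth of the strain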
Settings: S. cerevisiae deletion strains, growth OD

Measured: normalized growth

CCN(CC)CCOC(=O)c1ccc(N)cc1
inactive: locus YAL013W, strain DEP1, active compounds read low 0.955 | locus YAL021C, strain ccr4, active compounds read low 0.964 | locus YAL026C, strain drs2, active compounds read low 0.989 | locus YAL030W, strain snc1, active compounds read low 0.986 | locus YAL040C, strain CLN3, active compounds read low 1.04 | locus YBL061C, strain skt5, active compounds read low 0.999 | locus YBR009C, strain hhf1, active compounds read low 0.95 | locus YBR021W, strain FUR4, active compounds read low 1.01 | locus YBR023C, strain chs3, active compounds read low 0.976 | locus YBR171W, strain sec66, active compounds read low 0.988 | locus YBR229C, strain ROT2, active compounds read low 1.01 | locus YBR231C, strain swc5, active compounds read low 1.01 | locus YBR279W, strain paf1, active compounds read low 0.979 | locus YCL011C, strain gbp2, active compounds read low 0.955 | locus YCL016C, strain dcc1, active compounds read low 0.963 | locus YCL029C, strain bik1, active compounds read low 0.989 | locus YCL061C, strain MRC1 (second series), active compounds read low 0.977 | locus YCL061C, strain MRC1, active compounds read low 0.975 | locus YCL069W, strain vba3, active compounds read low 0.972 | locus YCR088W, strain abp1, active compounds read low 0.978 | locus YDL005C, strain med2, active compounds read low 0.99 | locus YDL035C, strain GPR1, active compounds read low 1.01 | locus YDL040C, strain nat1, active compounds read low 1 | locus YDL074C, strain BRE1, active compounds read low 1.03 | locus YDL101C, strain DUN1, active compounds read low 1.01 | locus YDL134C, strain PPH21, active compounds read low 1.01 | locus YDL185W, strain tfp1, active compounds read low 0.995 | locus YDL192W, strain arf1, active compounds read low 0.986 | locus YDR001C, strain nth1, active compounds read low 0.973 | locus YDR069C, strain doa4, active compounds read low 0.998 | locus YDR101C, strain arx1, active compounds read low 1 | locus YDR137W, strain rgp1, active compounds read low 0.98 | locus YDR150W, strain NUM1, active compounds read low 0.999 | locus YDR159W, strain sac3, active compounds read low 0.928 | locus YDR162C, strain NBP2, active compounds read low 1.01 | locus YDR195W, strain ref2 0.999 | locus YDR297W, strain sur2, active compounds read low 0.986 | locus YDR318W, strain mcm21, active compounds read low 0.977 | locus YDR334W, strain swr1, active compounds read low 0.982 | locus YDR335W, strain msn5, active compounds read low 0.981 | locus YDR363W, strain ESC2, active compounds read low 1.01 | locus YDR388W, active compounds read low 0.997 | locus YDR392W, strain spt3, active compounds read low 0.928 | locus YDR502C, strain sam2, active compounds read low 0.997 | locus YEL003W, strain gim4, active compounds read low 0.98 | locus YEL037C, strain rad23, active compounds read low 0.989 | locus YEL061C, strain CIN8 (second series), active compounds read low 0.978 | locus YEL061C, strain CIN8, active compounds read low 1.01 | locus YER002W, strain NOP16, active compounds read low 0.984 | locus YER015W, strain faa2, active compounds read low 1 | locus YER016W, strain bim1, active compounds read low 0.979 | locus YER110C, active compounds read low 0.999 | locus YER111C, strain swi4, active compounds read low 0.977 | locus YER155C, strain BEM2 (second series), active compounds read low 1.06 | locus YER155C, strain BEM2, active compounds read low 1 | locus YER167W, strain BCK2, active compounds read low 1 | locus YFR010W, strain ubp6, active compounds read low 0.988 | locus YGL078C, strain dbp3, active compounds read low 0.997 | locus YGL086W, strain mad1, active compounds read low 0.994 | locus YGL167C, strain pmr1, active compounds read low 0.997 | locus YGL173C, strain kem1, active compounds read low 0.994 | locus YGL227W, strain vid30, active compounds read low 0.984 | locus YGL240W, strain doc1, active compounds read low 1.01 | locus YGL248W, strain PDE1, active compounds read low 1.01 | locus YGL253W, strain hxk2, active compounds read low 0.963 | locus YGR078C, strain PAC10, active compounds read low 1.01 and 0.99 | locus YGR135W, strain pre9, active compounds read low 0.997 | locus YGR229C, strain SMI1, active compounds read low 0.964 | locus YGR252W, strain gcn5, active compounds read low 0.998 | locus YHR013C, strain ard1, active compounds read low 0.969 | locus YHR027C, strain rpn1, active compounds read low 0.97 | locus YHR030C, strain SLT2, active compounds read low 1 and 1.05 | locus YHR079C, strain IRE1 (second series), active compounds read low 0.981 | locus YHR079C, strain IRE1, active compounds read low 1.04 | locus YHR094C, strain hxt1, active compounds read low 0.983 | locus YHR129C, strain ARP1, active compounds read low 1.01 | locus YHR142W, strain chs7, active compounds read low 0.972 | locus YHR200W, strain rpn10, active compounds read low 0.997 | locus YIL066C, strain RNR3, active compounds read low 1.01 | locus YIL073C, strain SPO22, active compounds read low 0.969 | locus YIL125W, strain kgd1, active compounds read low 0.995 | locus YIR030C, strain dcg1, active compounds read low 0.993 | locus YJL092W, strain hpr5, active compounds read low 0.992 | locus YJL095W, strain BCK1 (second series), active compounds read low 0.993 | locus YJL095W, strain BCK1, active compounds read low 1.03 | locus YJL115W, strain asf1, active compounds read low 0.98 | locus YJL129C, strain trk1, active compounds read low 0.989 | locus YJL134W, strain LCB3, active compounds read low 0.999 | locus YJL154C, strain vps35, active compounds read low 0.987 | locus YJL164C, strain tpk1, active compounds read low 0.961 | locus YJL166W, strain qcr8, active compounds read low 1.02 | locus YJL168C, strain set2, active compounds read low 0.993 | locus YJL187C, strain SWE1 (second series), active compounds read low 1.01 | locus YJR043C, strain POL32, active compounds read low 1.01 | locus YJR066W, strain TOR1, active compounds read low 0.999
